High-throughput results (PubChem)
C diff growth – inhibitors of Clostridium difficile growth | Clostridium difficile clinical isolate growth, OD600, 24 h; hits give low values | growth activity, negative = inhibition, % at 16 µg/mL (by protocol) | 86,000 compounds, 0.25% hits | AID 1259249;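 active = mean growth activity at or below -80% and every replicate also at or below -80%; inconclusive = mean at or below -80% but some replicate above -80%; inactive = mean growth activity above -80%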
T cruzi growth-1 – T. cruzi proliferation inhibition; 77,000 compounds, 5.9% hits; T. cruzi beta-gal in NIH3T3, GalScreen luminescence, 90 h; inhibition, % at 8.34 µM;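 active = mean inhibition above about 93%, with at least 55% of replicates each passing it, limit read from the data, passing the limit was not always enough; inconclusive = only one of those two conditions holds; inactive = neither condition holds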
Pf Dd2 growth – blocks growth of Plasmodium falciparum Dd2 parasites; P. falciparum Dd2 growth, SYBR Green, 72 h; hits give low values; activity change, % at 10 µM; 94,000 compounds, 2.3% hits; AID 1159554; in the data active = activity change below about -80%; inconclusive = no clear call, values can overlap the other calls
T cruzi growth-2 – inhibitors of T. cruzi proliferation. shares compounds with T cruzi growth-1. T. cruzi beta-gal in NIH3T3, GalScreen luminescence, 90 h. 5,600 compounds, 72% hits. inhibition, % at 8.35 µM;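 active = mean replicate inhibition above about 95% and at least 55% of replicates individually reaching it, limit read from the data; inconclusive = only one of the two criteria is met; inactive = neither criterion is met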
T cruzi growth-3 – Trypanosoma cruzi proliferation inhibition; shares compounds with T cruzi growth-1; T. cruzi beta-gal in NIH3T3, GalScreen luminescence, 90 h; inhibition, % at 2.09 µM; 5,600 compounds, 21% hits;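 active = mean inhibition above about 95%, with at least 55% of replicates also reaching it, limit read from the data; inconclusive = meets just one of the two conditions; inactive = meets neither condition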
NIH3T3 tox – cytotoxicity in mouse NIH/3T3 fibroblasts; NIH/3T3 viability, CellTiter-Glo ATP luminescence, 90 h; 5,600 compounds, 14% hits; cytotoxicity (signal decrease), % at 8.35 µM; shares compounds with T cruzi growth-1; AID 651742;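 active = mean signal decrease across replicates above about 35% based on untreated-well scatter, with enough replicates individually passing, limit read from the data; inconclusive = no rule stated though some were filed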
3T3 cytotox 2 – cytotoxicity in mouse NIH/3T3 fibroblasts | 5,600 compounds, 56% hits | shares compounds with T cruzi growth-1 | inhibition, % at 24.9 µM | NIH/3T3 viability, CellTiter-Glo ATP luminescence, 90 h | AID 651744;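 active = mean loss of cell viability signal at or above a set limit, and enough replicates individually reaching it; inconclusive = meets only the mean limit or only the replicate share; inactive = meets neither condition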
A number is an active result; i = inactive; ? = inconclusive; nt = no result shown. In the library only some 6.8% were active in any assay of this set; here they are far more common.

SMILES	C diff growth	T cruzi growth-1	Pf Dd2 growth	T cruzi growth-2	T cruzi growth-3	NIH3T3 tox	3T3 cytotox 2
COCC(=O)N(C)C[C@H]1Oc2ncc(C#CC(C)(C)O)cc2C(=O)N([C@@H](C)CO)C[C@H]1C	nt	i	i	nt	nt	nt	nt
O=C(C[C@@H]1CC[C@@H]2[C@H](COC[C@H](O)CN2C(=O)Nc2ccc(Cl)cc2)O1)NCc1ccncn1	nt	i	i	nt	nt	nt	nt
Cc1ccc(S(=O)(=O)Nc2ccc3c(c2)C(=O)N([C@H](C)CO)C[C@@H](C)[C@@H](CN(C)S(=O)(=O)c2ccc(C)cc2)OCCCC[C@H](C)O3)cc1	nt	103	-84	112	?	i	i
COc1ccc(S(=O)(=O)N(C)C[C@H]2Oc3ccc(NC(=O)Cn4cnnn4)cc3C(=O)N([C@H](C)CO)C[C@H]2C)cc1	i	i	i	nt	nt	nt	nt
C[C@@H]1CCCCO[C@@H](CN(C)C(=O)C2CCCCC2)[C@@H](C)CN([C@H](C)CO)C(=O)c2cc(NS(=O)(=O)c3ccc(Cl)cc3)ccc2O1	i	i	i	nt	nt	nt	nt
CO[C@H]1CN(C)C(=O)c2cc(NS(C)(=O)=O)ccc2OC[C@H](C)N(Cc2ccccc2)C[C@@H]1C	nt	i	i	nt	nt	nt	nt
Cc1ccc(S(=O)(=O)N[C@H]2C=C[C@H](CC(=O)NCCc3ccncc3)O[C@@H]2CO)cc1	i	i	i	nt	nt	nt	nt
COc1ccccc1C#Cc1ccc2c(c1)O[C@@H](CN(C)Cc1ccccc1)[C@H](C)CN([C@@H](C)CO)S2(=O)=O	i	119	i	i	112	45	42
COc1ccccc1NC(=O)N1CCCCN2[C@H](CO)[C@@H](c3ccc(C#CC4CCCC4)cc3)[C@@H]2C1	i	101.6	i	97.6	i	i	105.4
Cc1ccc(S(=O)(=O)N(C)C[C@@H]2Oc3c(NS(=O)(=O)c4cccs4)cccc3C(=O)N([C@H](C)CO)C[C@@H]2C)cc1	i	i	i	nt	nt	nt	nt
CC(C)CC#Cc1ccc2c(c1)O[C@@H](CN(C)Cc1ccc3c(c1)OCO3)[C@@H](C)CN([C@H](C)CO)S2(=O)=O	i	i	i	nt	nt	nt	nt
C[C@@H]1CN([C@H](C)CO)S(=O)(=O)c2ccc(-c3cccc(C#N)c3)cc2O[C@@H]1CN(C)C(=O)c1ccccc1	i	i	i	nt	nt	nt	nt
CN1[C@@H]2Cn3c(ccc(-c4ccccc4)c3=O)[C@H]1[C@@H](C(=O)NCCCN1CCOCC1)[C@@H]2CO	i	i	i	nt	nt	nt	nt
CN(C)C(=O)c1cccc(-c2ccc([C@@H]3[C@@H](C#N)N(C(=O)C4CCC4)[C@H]3CO)cc2)c1	i	i	i	nt	nt	nt	nt
CCNC(=O)[C@H]1[C@H](CO)[C@H]2Cn3c(ccc(C4=CCCCC4)c3=O)[C@H]2N1C(=O)c1cnccn1	i	i	i	nt	nt	nt	nt
N#C[C@H]1[C@H](c2ccc(C3=CCCCC3)cc2)[C@@H](CO)N1C(=O)NC1CCCCC1	i	103.8	i	103.6	i	i	77.1
O=S(=O)(c1ccc(F)cc1)N1C[C@@H]2[C@H](c3ccccc31)[C@H](CO)N2Cc1ccccc1Cl	i	i	i	nt	nt	nt	nt
C[C@H](O)C#Cc1ccc2c(c1)O[C@@H](CN(C)Cc1cccnc1)[C@@H](C)CN([C@H](C)CO)S2(=O)=O	i	i	i	nt	nt	nt	nt
C[C@H](CO)N1C[C@H](C)[C@H](CN(C)C(=O)C2CCCCC2)Oc2cc(-c3ccc(F)cc3)ccc2S1(=O)=O	i	119	i	110	i	?	100
Cc1ccc(-c2ccc([C@@H]3[C@@H](CO)N4C(=O)CN(C(=O)c5cccnc5)C[C@@H]34)cc2)cc1	i	nt	i	nt	nt	nt	nt
CCC(=O)N1CCCCN2[C@H](C1)[C@@H](c1ccc(C#Cc3ccccc3F)cc1)[C@@H]2CO	i	99.6	i	99.9	i	50.2	104.6
Cc1ccc(S(=O)(=O)N2CC[C@@H]3[C@@H](CO)N(C)c4ccc(-c5ccccc5F)cc4[C@@H]32)cc1	i	i	i	nt	nt	nt	nt
C[C@@H]1CN([C@H](C)CO)C(=O)c2cc(/C=C/c3ccccc3)cnc2O[C@@H]1CN(C)S(=O)(=O)c1ccc(F)cc1	i	80.0	i	104.6	i	i	50.7
C/C=C/c1ccc2c(c1)O[C@@H](CN(C)S(=O)(=O)c1ccccc1OC)[C@@H](C)CN([C@@H](C)CO)S2(=O)=O	i	i	i	nt	nt	nt	nt
COc1ccc(CN(C)C[C@H]2Oc3ccc(NS(=O)(=O)c4ccc(C)cc4)cc3CC(=O)N([C@@H](C)CO)C[C@H]2C)cc1	i	nt	i	nt	nt	nt	nt
SMILES	C diff growth	T cruzi growth-1	Pf Dd2 growth	T cruzi growth-2	T cruzi growth-3	NIH3T3 tox	3T3 cytotox 2
Cc1ccccc1S(=O)(=O)N1CCCCN2[C@H](CO)[C@H](c3ccc(C#CCN(C)C)cc3)[C@@H]2C1	i	i	i	nt	nt	nt	nt
C[C@H]1CCCCO[C@H](CN(C)C(=O)Nc2ccc(F)cc2)[C@@H](C)CN([C@@H](C)CO)C(=O)c2cc(NS(=O)(=O)c3ccc(F)cc3)ccc2O1	i	i	i	nt	nt	nt	nt
C[C@H](O)C#Cc1ccc([C@H]2[C@H](CO)N3CCCCN(S(=O)(=O)Cc4ccccc4)C[C@@H]23)cc1	i	i	i	nt	nt	nt	nt
C[C@@H]1CN([C@H](C)CO)C(=O)CCCn2nncc2CO[C@H]1CN(C)C(=O)CCCN(C)C	i	nt	i	nt	nt	nt	nt
N#C[C@@H]1[C@H](c2ccc(C3=CCCC3)cc2)[C@H](CO)N1C(=O)C1CCC1	i	102.6	i	109.5	i	i	i
C/C=C/c1cnc2c(c1)C(=O)N([C@H](C)CO)C[C@H](C)[C@H](CN(C)S(=O)(=O)c1ccc(F)cc1)O2	i	i	i	nt	nt	nt	nt
COc1ccc(S(=O)(=O)N2C[C@@H](O)COC[C@@H]3O[C@@H](CC(=O)NCc4ccc(Cl)c(Cl)c4)CC[C@H]32)cc1	i	168	i	i	i	i	42
CN1c2ccc(-c3ccccc3F)cc2[C@H]2[C@H](CCN2S(=O)(=O)c2ccc(F)cc2)[C@H]1CO	i	102.4	i	99.9	i	i	71.7
CCCNC(=O)Nc1ccc2c(c1)C(=O)N(C)[C@H]1CC[C@@H](CC(=O)NCCCN(C)C)O[C@@H]1CO2	i	i	i	nt	nt	nt	nt
C[C@H](CO)N1C[C@H](C)[C@H](CN(C)Cc2ccc(C(=O)Nc3ccccc3N)cc2)Oc2c(NC(=O)Nc3cccc4ccccc34)cccc2C1=O	i	nt	?	nt	nt	nt	nt
COc1ccc(S(=O)(=O)N2CCCCN3[C@@H](CO)[C@@H](c4ccc(C5=CCCCC5)cc4)[C@@H]3C2)cc1	i	i	i	nt	nt	nt	nt
COCc1cn(CC[C@@H]2CC[C@@H](NC(=O)c3ccncc3)[C@H](CO)O2)nn1	nt	i	i	nt	nt	nt	nt
CN(C)C(=O)c1cccc(-c2ccccc2[C@H]2[C@H](C#N)N(C(=O)C3CCCCC3)[C@H]2CO)c1	i	nt	i	nt	nt	nt	nt
CC(=O)NC[C@H]1[C@H](c2ccc(-c3cccc(F)c3)cc2)[C@H](CO)N1C(C)=O	i	i	i	nt	nt	nt	nt
N#C[C@H]1[C@@H](c2ccc(C3=CCCCC3)cc2)[C@@H](CO)N1C(=O)c1cccc(F)c1	i	i	i	nt	nt	nt	nt
O=C(Nc1ccc(-c2ccccc2)cc1)[C@H]1[C@H](CO)[C@H]2Cn3c(cccc3=O)[C@H]2N1CC1CCCCC1	i	?	i	i	110.2	i	106.9
